MITF act: activators of MITF-driven TRPM1 promoter activity in SK-MEL-5 cells; SK-MEL-5 TRPM1-promoter luciferase, 24 h; % of positive control, neutral wells = 0; activation, % at 12.5 µM; 300,000 compounds, 0.75% hits;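 active means mean activation of at least 80% with every replicate also reaching 80%; inconclusive means mean reaches 80% but some replicate falls short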;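 further: 0% = neutral control wells and 100% = parthenolide positive control wells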
esBAF inh: blocks esBAF chromatin remodeling in mouse ES cells. 350,000 compounds, 2% hits. AID 602393. Bmi1-luciferase knock-in reporter, 24 h; 100% = twice the neutral-well signal. reporter increase, % at 12.5 µM; in the data active means activation above about 40%; inconclusive means no clear call, values can overlap the other calls;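 further: 0% = median of the plate's neutral control wells and 100% = double that signal; a rise in the Bmi1 reporter signal indicates esBAF inhibition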
HSF1 inhib: HSF1 inhibition; NIH3T3-HGL HSE-luciferase, MG132-induced, luminescence 8 h; active compounds read low; AID 2098; 300,000 compounds, 0.77% hits; activity change, negative = inhibition, % at 7.5 µM (by protocol);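 active means more than half of replicate wells show activity change below -50%, luminescence cut by over half; inconclusive means some wells, but at most half, below -50%; inactive means no replicate well below -50%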;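 further: luciferase reports HSF-1 transcriptional activity via heat shock element; 0% = median of DMSO wells and -100% = zero luminescence signal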
HSF-1 act: increases HSF-1 driven luciferase reporter signal; NIH3T3-HGL HSF-1 luciferase reporter, MG132, 8 h; 100% = twice DMSO control signal; activation, % at 9 µM; 300,000 compounds, 1.7% hits;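 active means mean replicate activation of at least 50% with a set share of replicates each reaching 50%; inconclusive means only one of those two conditions met; inactive means mean below 50% and too few replicates reaching it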;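 further: 0% = median of the neutral control wells and 100% = twice that signal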
Wnt act: activators of Wnt/beta-catenin signaling; Wnt/beta-catenin reporter cell assay, activator, plate reader; activation, % at 9.35 µM; 300,000 compounds, 1.2% hits; AID 743398; in the data active means activation above about 30%, passing the limit was not always enough; inconclusive means no clear call, values can overlap the other calls;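 further: 0% = neutral control wells and 100% = positive control wells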
* marks the source's active call; other numbers are inactive results; ? = inconclusive; nt = no result given. Compounds with a hit are over-represented: about 3.8% of the library has one in this group of screens.

SMILES	MITF act	esBAF inh	HSF1 inhib	HSF-1 act	Wnt act
Cc1ccc(S(=O)(=O)Nc2ccc3c(c2)CC(=O)N([C@@H](C)CO)C[C@H](C)[C@H](CN(C)S(=O)(=O)c2ccc(C)cc2)O3)cc1	nt	-1	nt	nt	nt
O=C(/C=C/c1cn(-c2ccccc2)nc1-c1cccnc1)c1ccco1	-12	nt	97	119*	18
CC(C)C1Oc2ccccc2N(CC(=O)N2CCOCC2)C1=O (stereo not drawn)	-1	3	-8	-2	3
Cc1ccc2c(Cl)c(C(=O)Nc3ccc4c(c3)OCO4)sc2c1	99*	nt	10	36	nt
CC(=O)N(C)C[C@@H]1Oc2cc(-c3ccccc3)ccc2S(=O)(=O)N([C@H](C)CO)C[C@H]1C	nt	4	nt	nt	nt
COc1ccc(C)cc1NC(=O)C1CCCN1S(=O)(=O)c1ccccc1F (stereo not drawn)	-2	4	nt	nt	62*
O=C(CN1C(=O)c2ccccc2S1(=O)=O)N1CCOCC1	6	-7	-6	7	9
COc1ccccc1Nc1nc2ccccc2n1C	92*	65*	18	19	14
Cc1cc(Cl)ccc1NC(=O)C1COc2ccccc2O1 (stereo not drawn)	nt	30	13	53*	1
CCn1c(NC(=O)c2ccccc2)nc2ccccc21	nt	nt	8	15	31*
C[C@H](NC(=O)[C@@H]1CSC2c3ccccc3C(=O)N21)C(=O)NCCc1ccccc1 (stereo partly drawn)	6	30	29	70*	5
Cc1ccc2c(c1)COc1c3ccc(C(=O)O)cc3nn1-2	-68	2	-32	-33	-1
COc1ccc(-c2csc(C(O)c3ccccc3)n2)cn1 (stereo not drawn)	nt	61*	nt	nt	nt
C/C=C/c1cnc2c(c1)C(=O)N([C@@H](C)CO)C[C@H](C)[C@H](CN(C)C(=O)Nc1c(C)noc1C)O2	nt	2	nt	nt	nt
O=C(O)CN1C(=O)/C(=C/c2ccccc2Br)Oc2ccccc21	-10	2	16	70*	1
OCC1CCCN(C(=S)Nc2ccc(Oc3ccccc3)cc2)C1 (stereo not drawn)	53	82*	13	26	9
Cc1occc1C(=O)N/N=C/c1ccc(OCc2ccccc2)cc1	nt	54*	26	53*	38*
CCOc1ccc(NCC(=O)c2ccc(C)cc2)cc1	-6	nt	-54*	-60	-1
CCc1cccc2c1NC(=O)C21N2CCCC2C(C(=O)c2ccc3ccccc3c2)C12C(=O)Nc1ccccc12 (stereo not drawn)	29	nt	16	23	-3
CC[n+]1c(/C=C2\C=C(C)CC(C)(C)C2)sc2ccccc21	-56	5	67	85*	nt
O=C(c1ccc2c(c1)OCO2)N1CCc2ccccc21	24	21	15	16	3
C[C@@H]1CN([C@@H](C)CO)C(=O)c2cc(C#C[C@@H](C)O)cnc2O[C@@H]1CN(C)C(=O)Nc1ccc(C(F)(F)F)cc1	nt	-4	nt	nt	nt
C[C@H]1CN([C@@H](C)CO)S(=O)(=O)c2ccc(-c3cncnc3)cc2O[C@@H]1CN(C)C(=O)C1CC1	nt	-3	nt	nt	nt
NC(=O)CSc1nnc(-c2ccc3c(c2)OCO3)o1	16	nt	1	-4	8
CCSc1nnc(NC(=O)C(C)(C)C)s1	50	51*	6	15	20
SMILES	MITF act	esBAF inh	HSF1 inhib	HSF-1 act	Wnt act
Cc1ccc(Cc2cnc(NC(=O)c3cccs3)s2)cc1	64	72*	34	65*	nt
Oc1ccc(/C=N\Nc2cc(N3CCOCC3)nc(N3CCOCC3)n2)c(O)c1	-5	1	7	5	0
CO[C@H]1CN(C)C(=O)c2cc(NC(=O)Nc3c(C)noc3C)ccc2OC[C@@H](C)N(C)C[C@H]1C	nt	-2	nt	nt	nt
O=C(c1ccco1)N1CCN(c2nc3ccsc3c(=O)s2)CC1	43	39	8	18	5
O=C(c1cc(C(=O)N2CCCC2)cc([N+](=O)[O-])c1)N1CCCC1	-2	2	-4	-14	-1
O=C(/C=C/c1ccccc1Cl)Nc1ccc(Cl)cn1	34	nt	14	33	-1
COc1cc(C(=O)OC2CC3CCC2(C)C3(C)C)ccc1OC(C)=O (stereo not drawn)	28	49*	3	6	0
C[C@@H]1CN([C@@H](C)CO)C(=O)c2cc(NC(=O)Nc3ccc(F)cc3)ccc2O[C@H]1CN(C)C(=O)Nc1ccccc1	nt	0	nt	nt	nt
Nc1nc(CCl)nc(Nc2ccccc2)n1	20	nt	7	15	4
Cc1ccc(C(=O)Cn2nnc(-c3ccccc3-n3cnnn3)n2)cc1	-1	11	53	73*	nt
O=C(N/N=C/c1ccc(Cl)cc1)c1ccc2c(c1)OCO2	46	63*	36	55*	18
O=C(C[C@@H]1CC[C@@H]2[C@H](COC[C@@H](O)CN2C(=O)c2cccnc2)O1)NCc1ccc(Cl)cc1	nt	1	nt	nt	nt
Cc1ccc(/C=C/C(=O)NCCCc2ccccc2)cc1	2	nt	11	28	4
O=C(C[C@H]1CC[C@H]2[C@@H](COC[C@@H](O)CN2S(=O)(=O)c2cccc(Cl)c2)O1)NCc1ccncn1	nt	2	nt	nt	nt
CCOC(=O)C1=C(C)NC(=O)NC1c1ccc(N2CCC(c3ccccc3)=N2)cc1 (stereo not drawn)	17	-10	27	67*	6
CCc1ccc2c(c1)C1(C(=O)N2)N2CCCC2C(C(=O)c2ccc3ccccc3c2)C12C(=O)Nc1ccccc12 (stereo not drawn)	7	nt	40	65*	?
COC(=O)C(Cc1c[nH]c2ccccc12)NC(=O)c1ccccc1Br (stereo not drawn)	nt	53*	17	21	16
C=CCN1C(c2cccc(C(F)(F)F)c2)=CS/C1=C(\C#N)c1nnc(N2CCOCC2)n1-c1ccccc1	nt	0	nt	nt	-1
O=S(=O)(Cc1cc(-c2ccccc2Cl)no1)c1ccccc1	90*	53*	41	72*	-2
CC1CCCCC1NC(=O)COc1ccccc1C#N (stereo not drawn)	6	53*	nt	nt	8
COc1ccc(NC(=O)Nc2ccc3c(c2)C(=O)N([C@@H](C)CO)C[C@@H](C)[C@H](CN(C)C)OCCCC[C@@H](C)O3)cc1	nt	-1	nt	nt	nt
COc1ccc(NC(=O)NC2CCCCCCC2)cc1	59	53*	20	24	6
O=C(O)c1cccc(-c2csc(C(O)c3ccc(F)c(F)c3)n2)c1 (stereo not drawn)	nt	44*	nt	nt	19
COCC#Cc1cnc2c(c1)C(=O)N([C@@H](C)CO)C[C@@H](C)[C@H](CN(C)Cc1ccc(-c3ccccc3)cc1)O2	nt	-4	nt	nt	nt
O=C(Nc1nc(-c2ccc(-c3ccccc3)cc2)cs1)C1CCCO1 (stereo not drawn)	21	22	5	4	nt
SMILES	MITF act	esBAF inh	HSF1 inhib	HSF-1 act	Wnt act
O=C(C[C@@H]1CC[C@H](NC(=O)Nc2ccccc2)[C@H](CO)O1)NCc1ccccn1	nt	1	nt	nt	nt
C[C@H]1CN([C@@H](C)CO)C(=O)c2cccc(N(C)C)c2O[C@@H]1CN(C)S(=O)(=O)c1cn(C)cn1	nt	7	nt	nt	nt
Cc1ccc(C(=O)Nc2ccc(S(=O)(=O)N3CCOCC3)cc2)cc1C	nt	8	-3	3	0
Cc1nnc(SCc2ccc3c(c2)OCO3)s1	56	51*	8	14	nt
Cc1ccc(/C=C2\SC(=S)N(CCC(=O)NNS(=O)(=O)c3ccc(C)cc3)C2=O)cc1	-4	nt	15	64*	4
COc1cccc(S(=O)(=O)Nc2ccc3c(c2)[C@H]2C[C@H](CC(=O)NCCc4ccccc4)O[C@H](CO)[C@H]2O3)c1	nt	23	nt	nt	nt
COc1ccc(S(=O)(=O)Nc2cccc3c2O[C@@H](CN(C)Cc2ccc(Cl)c(Cl)c2)[C@H](C)CN([C@H](C)CO)C3=O)cc1	nt	-5	nt	nt	nt
O=C(c1cc(COc2ccc(F)cc2Cl)on1)N1C[C@H]2CC[C@H]1C2	78	43*	28	17	0
